# Records with an inconclusive call do not appear. Where a call stands in place of a potency, no number is given. Unmarked numbers belong to inactive results. The source made the active and inactive calls. Calls come from the whole dose curve; as a rule, active = well fitted curve in the direction sought with a large enough effect; inconclusive = small, poorly fitted or top-dose-only effect, or another doubt; inactive = no such curve, though single readings can be large; an effect the other way counts as inactive or inconclusive.
# How the values were obtained:
# [1] = biological target: Rap guanine nucleotide exchange factor 3 (Homo sapiens) (UniProt O95398); assay: Confirmatory qHTS for agonist of cAMP-regulated guanine nucleotide exchange factor 3 (EPAC1) (AID 1645881);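 note: EPAC1 catalysed release of BODIPY-GDP from Rap1B seen as fluorescence loss; nearly all actives have a fitted effect of over 75% in size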
# [2] = biological target: Rap guanine nucleotide exchange factor 4 (Homo sapiens) (UniProt Q8WZA2); assay: Confirmatory qHTS for antagonist of cAMP-regulated guanine nucleotide exchange factor 4 (EPAC2) (AID 1645885); note: nearly all actives have a fitted effect of over 25% in size; note: potency is the fitted concentration of half-maximal effect
# [3] = biological target: Rap guanine nucleotide exchange factor 3 (Homo sapiens) (UniProt O95398); assay: Counterscreen qHTS for antagonist of cAMP-regulated guanine nucleotide exchange factor 3 (EPAC1) (AID 1645888);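 note: fluorescence loss as bound BODIPY-GDP is released from Rap1B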
# Procedure, shortened: (§1)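 Measured: fluorescence of BODIPY-GDP bound to Rap1B, which falls as exchange proceeds. Conditions include 50 uM competing GDP, 5 and 30 min reads, and a later cAMP challenge for antagonist detection.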
# [4] = biological target: Rap guanine nucleotide exchange factor 3 (Homo sapiens) (UniProt O95398); assay: Counterscreen qHTS for agonist of cAMP-regulated guanine nucleotide exchange factor 3 (EPAC1) (AID 1645889); note: nearly all actives have a fitted effect of over 40% in size; note: potency is the fitted concentration of half-maximal effect
# Procedure, shortened: as §1
# Chain of Rap guanine nucleotide exchange factor 3 (Homo sapiens) (O95398 whole entry, looked up): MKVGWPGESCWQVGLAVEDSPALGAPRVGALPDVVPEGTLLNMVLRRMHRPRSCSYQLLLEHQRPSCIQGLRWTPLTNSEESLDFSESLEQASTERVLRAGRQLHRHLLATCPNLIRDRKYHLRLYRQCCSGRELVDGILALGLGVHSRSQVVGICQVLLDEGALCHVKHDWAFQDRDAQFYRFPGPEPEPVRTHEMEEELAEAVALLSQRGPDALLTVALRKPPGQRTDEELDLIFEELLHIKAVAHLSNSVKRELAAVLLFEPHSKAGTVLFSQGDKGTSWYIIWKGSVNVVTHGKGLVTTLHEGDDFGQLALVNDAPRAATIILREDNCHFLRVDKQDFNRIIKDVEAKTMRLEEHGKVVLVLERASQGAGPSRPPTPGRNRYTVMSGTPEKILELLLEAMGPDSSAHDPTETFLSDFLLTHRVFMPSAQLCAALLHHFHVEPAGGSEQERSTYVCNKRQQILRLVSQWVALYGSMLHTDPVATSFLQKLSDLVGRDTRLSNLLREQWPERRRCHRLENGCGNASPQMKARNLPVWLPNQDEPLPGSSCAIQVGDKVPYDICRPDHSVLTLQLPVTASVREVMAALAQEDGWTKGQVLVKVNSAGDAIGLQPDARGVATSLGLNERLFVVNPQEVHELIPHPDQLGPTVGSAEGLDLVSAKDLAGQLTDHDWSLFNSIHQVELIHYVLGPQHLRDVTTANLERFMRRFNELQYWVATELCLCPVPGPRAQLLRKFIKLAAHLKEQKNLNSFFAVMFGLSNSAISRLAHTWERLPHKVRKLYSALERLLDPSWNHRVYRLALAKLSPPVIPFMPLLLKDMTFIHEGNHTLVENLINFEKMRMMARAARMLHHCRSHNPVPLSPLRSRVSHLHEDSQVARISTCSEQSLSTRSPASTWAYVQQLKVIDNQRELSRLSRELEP
# Chain of Rap guanine nucleotide exchange factor 4 (Homo sapiens) (Q8WZA2 whole entry, looked up): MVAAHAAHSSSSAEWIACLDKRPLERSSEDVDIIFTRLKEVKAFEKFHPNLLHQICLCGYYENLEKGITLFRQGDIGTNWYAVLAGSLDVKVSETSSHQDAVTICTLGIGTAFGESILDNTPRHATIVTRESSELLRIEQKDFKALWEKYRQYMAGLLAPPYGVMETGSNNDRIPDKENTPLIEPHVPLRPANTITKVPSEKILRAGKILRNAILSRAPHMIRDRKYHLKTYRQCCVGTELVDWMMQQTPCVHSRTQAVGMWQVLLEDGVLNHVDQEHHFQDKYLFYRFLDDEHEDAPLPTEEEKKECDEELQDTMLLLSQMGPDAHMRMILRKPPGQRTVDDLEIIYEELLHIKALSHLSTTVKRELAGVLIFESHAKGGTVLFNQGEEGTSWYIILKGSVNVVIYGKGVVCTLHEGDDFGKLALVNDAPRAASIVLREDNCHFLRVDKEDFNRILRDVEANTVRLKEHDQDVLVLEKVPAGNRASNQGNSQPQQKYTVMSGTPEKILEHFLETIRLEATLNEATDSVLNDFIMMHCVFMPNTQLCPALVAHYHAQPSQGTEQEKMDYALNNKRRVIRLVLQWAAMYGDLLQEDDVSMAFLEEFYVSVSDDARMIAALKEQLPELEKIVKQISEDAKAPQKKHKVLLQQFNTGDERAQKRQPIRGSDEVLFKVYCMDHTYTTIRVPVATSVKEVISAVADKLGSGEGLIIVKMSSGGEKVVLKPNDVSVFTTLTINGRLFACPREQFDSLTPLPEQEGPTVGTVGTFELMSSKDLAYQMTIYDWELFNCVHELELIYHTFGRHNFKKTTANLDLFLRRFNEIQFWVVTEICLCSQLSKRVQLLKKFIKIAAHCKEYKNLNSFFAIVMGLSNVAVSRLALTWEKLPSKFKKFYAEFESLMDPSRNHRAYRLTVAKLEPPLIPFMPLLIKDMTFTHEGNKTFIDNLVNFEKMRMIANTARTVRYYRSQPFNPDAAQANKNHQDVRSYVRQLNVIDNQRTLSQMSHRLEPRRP
smiles,measurement,setting,value
O=C(Nc1cccc(S(=O)(=O)NCc2ccco2)c1)c1cc(-c2ccccc2)nc2ccccc12,Potency,[1],inactive
same,Potency,[2],inactive
same,Potency,[3],inactive
COc1ccc2c(c1)Cc1sc(NC(=O)c3ccccc3Br)nc1-2,Potency,[1],inactive
same,outcome,[2],inactive [at 12.7 µM]
same,Potency,[3],inactive
C#Cc1ccc([C@H]2C=C(C(=O)NCc3ccccc3)O[C@@H](OCC)[C@@H]2CCCO)cc1,Potency,[1],inactive
same,Potency,[2],37.9 µM (active)
same,Potency,[3],inactive
O=S(=O)(c1cccc2ccccc12)N1CCCCC1,Potency,[1],inactive
same,Potency,[2],21.3 µM (active)
same,Potency,[3],inactive
same,Potency,[4],inactive
COc1cccc2cc(/C(=N/O)c3ccccc3)oc12,Potency,[1],inactive
same,Potency,[2],inactive
same,Potency,[3],inactive
CC1=Nc2ccccc2/C1=C/c1sc(=N)n(-c2nccs2)c1O,Potency,[1],inactive
same,Potency,[2],inactive
same,Potency,[3],inactive
same,Potency,[4],56.2 µM (active)
COC(=O)c1ccc(OCC2c3cc(OC)c(OC)cc3CCN2C(=O)c2ccc(OC)cc2)cc1 (configuration not stated),Potency,[1],inactive
same,Potency,[2],inactive
same,Potency,[3],inactive
Cn1cc(/C=C/c2cc[n+](C)cc2)c2cc(F)ccc21,Potency,[1],inactive
same,Potency,[2],inactive
same,Potency,[3],inactive
same,Potency,[4],inactive
Cc1ccccc1C1(O)c2ccccc2-c2ccccc21,Potency,[1],inactive
same,Potency,[2],inactive
same,Potency,[3],inactive
CCCN1C(=O)c2[nH]nc(-c3ccc(F)cc3)c2C1c1ccc(O)c(OCC)c1 (configuration not stated),Potency,[1],inactive
same,Potency,[2],inactive
same,Potency,[3],inactive
same,Potency,[4],inactive
COc1ccc(-c2ccc(C(=O)NC(C)C)c3occc23)c(C)c1,Potency,[1],inactive
same,Potency,[2],inactive
same,Potency,[3],inactive
O=[N+]([O-])c1cccc(S(=O)(=O)Nc2cccc(-c3ccc(N4CCCC4)nn3)c2)c1,Potency,[1],inactive
same,outcome,[2],inactive [at 12.7 µM]
same,Potency,[3],inactive
O=C1NNC(c2ccccc2)=N/C1=C\c1ccccc1Cl,Potency,[1],inactive
same,Potency,[2],inactive
same,Potency,[3],inactive
Cn1ccc2c(-c3ccc(C(C)(C)C)cc3)cc3c(c21)C1CCC3O1 (configuration not stated),Potency,[1],inactive
same,Potency,[3],inactive
same,Potency,[4],inactive
COc1ccc(C2CC(=O)Oc3cc(OC)c(OC)c(OC)c32)cc1 (configuration not stated),Potency,[1],inactive
same,"activity change, negative = inhibition",[3],-24.9% [at 30.8 µM]
same,activation,[4],20% [at 30.8 µM]
O=C(O)c1cnn(-c2nc(-c3ccc(Cl)c(Cl)c3)cs2)c1C(F)(F)F,Potency,[1],inactive
same,Potency,[3],inactive
same,Potency,[4],inactive
Cc1ccc(S(=O)(=O)CC(=O)c2cc3cccc(C)c3oc2=O)cc1,Potency,[1],inactive
same,Potency,[3],inactive
same,Potency,[4],inactive
COC(=O)C1=C(C)N(Cc2ccco2)C(=O)N[C@H]1c1cccc(C(F)(F)F)c1,Potency,[1],inactive
same,Potency,[4],inactive
CNc1snc(C)c1C(=O)OCC(=O)Nc1ccc(C)cc1F,Potency,[1],inactive
same,Potency,[3],inactive
same,Potency,[4],inactive
CN(CC(=O)Nc1cccc(F)c1)C(=O)/C=C/c1cc(Br)ccc1OC(F)F,Potency,[1],inactive
same,Potency,[3],inactive
Cc1ccc2c(c1)OC(=O)CC2c1ccccc1 (configuration not stated),Potency,[1],inactive
same,Potency,[3],inactive
CSc1nc(N)c(C(=O)N(c2ccccc2)c2ccccc2)s1,Potency,[1],inactive
same,"activity change, negative = inhibition",[3],-10.5% [at 30.8 µM]
same,activation,[4],22.8% [at 30.8 µM]
COc1ccc(CN(C(=O)c2ccco2)c2ccc(C)c(C)c2)cc1,Potency,[1],inactive
same,"activity change, negative = inhibition",[3],-23% [at 30.8 µM]
same,activation,[4],12.3% [at 30.8 µM]
CCC(CC)C(=O)Nc1nc(-c2ccc3c(c2)CCN3C(=O)C2CC2)c(C)s1,Potency,[1],inactive
same,"activity change, negative = inhibition",[3],-24% [at 30.8 µM]
same,activation,[4],26.5% [at 30.8 µM]
CCOC(=O)C1=C(C)N(C)C(C)=C(C(=O)OCC)C1c1ccc(Cl)cc1,Potency,[1],inactive
same,Potency,[3],inactive
same,Potency,[4],inactive
Cc1ccc(N(Cc2ccc([N+](=O)[O-])cc2)C(=O)c2ccco2)cc1C,Potency,[1],inactive
same,Potency,[3],inactive
same,Potency,[4],inactive
COc1ccc(CN2C(=O)c3cccnc3C2O)cc1 (configuration not stated),Potency,[1],inactive
same,Potency,[3],inactive
same,Potency,[4],inactive
CCOC(=O)c1c(CC(C)C)csc1NC(C)=O,Potency,[1],inactive
same,Potency,[4],inactive
CC(=O)NC(c1cccc(F)c1)c1nc(/C=C/c2ccccc2)cs1 (configuration not stated),Potency,[1],inactive
same,Potency,[3],inactive
COC(=O)c1ccc2nc(-c3ccc(Cl)cc3)c(Cc3ccccc3OC)n2c1,Potency,[1],inactive
same,Potency,[3],inactive
same,Potency,[4],inactive
COc1ccccc1CNC(=O)C1(C)CCN1Cc1ccc2ccccc2c1 (configuration not stated),Potency,[1],inactive
same,Potency,[3],inactive
same,Potency,[4],inactive
COc1ccc(C(=O)c2oc3ccc(OC)cc3c2N)cc1,Potency,[1],inactive
same,Potency,[3],inactive
same,Potency,[4],inactive
CC(=O)N(CCC(Cc1ccccc1)c1ccco1)Cc1ccco1 (configuration not stated),Potency,[1],inactive
same,"activity change, negative = inhibition",[3],-6.33% [at 30.8 µM]
same,activation,[4],32.1% [at 30.8 µM]
COC(=O)c1ccc2nc(-c3ccc(Cl)cc3)c(Cc3ccsc3)n2c1,Potency,[1],inactive
same,Potency,[3],inactive
same,Potency,[4],inactive
CCC(=O)OC1CC(C)N(C(=O)c2ccccc2)c2ccc(C)cc21 (configuration not stated),Potency,[1],inactive
same,Potency,[3],inactive
same,Potency,[4],inactive
Cc1nc2ccccc2c(C)c1C(=O)c1ccccc1,Potency,[1],inactive
same,activation,[4],-2.6% [at 30.8 µM]
CCC(C(=O)c1ccc2ncccc2c1)c1ccccc1 (configuration not stated),Potency,[1],inactive
same,Potency,[3],inactive
same,Potency,[4],inactive
CCOc1ccc(N(Cc2ccc(OC)cc2)C(=O)c2ccco2)cc1,Potency,[1],inactive
same,Potency,[4],inactive
c1ccc(CNc2c(-c3cccc(SC4CCCCC4)c3)nc3ccccn23)cc1,Potency,[1],inactive
same,"activity change, negative = inhibition",[3],4.85% [at 30.8 µM]
same,activation,[4],4.1% [at 30.8 µM]
COC(=O)c1ccc2nc(-c3cccc(Cl)c3)c(Cc3ccccc3)n2c1,Potency,[1],inactive
same,"activity change, negative = inhibition",[3],-21.2% [at 30.8 µM]
same,activation,[4],15.5% [at 30.8 µM]

# Source: PubChem BioAssay (NCATS)
